Screening data from PubChem.
NIH3T3 tox = Cytotoxic Profiling in NIH 3T3 Cell Line of Diverse Libraries Using Quantitative High-Throughput Screening | NIH 3T3 viability, CellTiter-Glo ATP luminescence, 48-72 h | Potency, µM (series often up to 96.7 µM), most hits filed as inhibitors | 94,000 tested, 4.3% active | AID 1345082, 2018; also: nearly all actives have a fitted effect of over 55% in size
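Cytotoxicity is measured as loss of cellular ATP: NIH 3T3 cells (400/well) are exposed to compound for 48 or 72 hr at 37 °C, then CellTiter-Glo luminescence is imaged after 10 min at room temperature.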
HEK293 tox = Cytotoxic Profiling in HEK 293 Cell Line of Diverse Libraries Using Quantitative High-Throughput Screening | HEK 293 viability, ATP luminescence (CellTiter-Glo), 48-72 h | Potency, µM (series often up to 115 µM), actives largely listed as inhibitors | 94,000 tested, 6.6% active | AID 1345083, 2018; also: nearly all actives have a fitted effect of over 60% in size
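HEK 293 cells seeded at 250 cells/well were exposed to compound for 48 or 72 hr at 37 degree Celsius. Viability taken as ATP content by CellTiter-Glo luminescence.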
GPT2 inhibitor = Primary qHTS assay for inhibitors of Glutamate pyruvate transaminase 2 (GPT2); Alanine aminotransferase 2 (Homo sapiens), Q8TD30; Recombinant GPT2, coupled pyruvate oxidase/HRP Amplex Red fluorescence; Potency, µM (doses to about 57.7 µM), most hits filed as inhibitors; 100,000 tested, 0.25% active; also: nearly all actives have a fitted effect of over 60% in size
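GPT2 10ng/uL, a-KG 250uM, L-Ala 2mM, HEPES pH7.5 + 0.0001% Tween; 30 min RT. Then Amplex mix (PO/HRP/ThPP), 30 min RT dark, fluorescence. AOA 50uM used as positive control.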
Luciferase inh = Firefly luciferase inhibition profiling of diverse chemical library using quantitative high-throughput screening; 76,000 tested, 2.5% active; purified P. pyralis luciferase, luminescence, biochemical; Potency, µM (doses to about 115 µM), usual class: inhibitors; Luciferin 4-monooxygenase (Photinus pyralis), P08659; also: nearly all actives have a fitted effect of over 65% in size
Target sequence (P08659 whole entry, looked up): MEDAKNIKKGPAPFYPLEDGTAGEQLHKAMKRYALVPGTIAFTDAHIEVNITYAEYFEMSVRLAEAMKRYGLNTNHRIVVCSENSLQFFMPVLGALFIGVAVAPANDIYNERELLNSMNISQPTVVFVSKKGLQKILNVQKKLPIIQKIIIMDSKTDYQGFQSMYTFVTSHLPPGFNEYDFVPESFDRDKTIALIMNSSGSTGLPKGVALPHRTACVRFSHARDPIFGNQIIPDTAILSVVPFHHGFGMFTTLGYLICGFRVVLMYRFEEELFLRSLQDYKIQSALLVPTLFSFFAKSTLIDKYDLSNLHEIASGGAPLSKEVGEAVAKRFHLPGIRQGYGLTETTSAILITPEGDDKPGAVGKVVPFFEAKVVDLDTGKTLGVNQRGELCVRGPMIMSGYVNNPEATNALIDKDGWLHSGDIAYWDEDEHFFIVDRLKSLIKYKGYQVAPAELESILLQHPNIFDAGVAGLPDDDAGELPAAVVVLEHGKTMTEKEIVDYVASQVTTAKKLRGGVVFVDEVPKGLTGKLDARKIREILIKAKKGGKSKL
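Luminescence read by CCD imaging after purified firefly luciferase (10nM final) was added to substrate buffer holding 10uM D-luciferin and 10uM ATP, pH 7.5, pre-dosed with compound.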
NPR1 antag = Natriuretic polypeptide receptor (hNpr1) antagonism - Primary qHTS; Atrial natriuretic peptide receptor 1 (Homo sapiens), P16066; HEK293 hNpr1 GloSensor cGMP, ANP-stimulated luminescence; Potency, µM (series often up to 46.3 µM), hits mostly inhibitors; 76,000 tested, 1.6% active; calls by dose curve; also: nearly all actives have a fitted effect of over 60% in size
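HEK293 cells stably expressing human Npr1 and cGMP GloSensor pGS-40F, loaded 2 h with 2% GloSensor reagent, given compound 30 min at room temperature. Luminescence read before and 20 min after 0.1 nM hNppA.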
Of the large screens only hits and unclear results are named; the others gave an inactive call. The list is not random: actives were taken first. Their share in the collection is about 10%. Unless noted, calls follow the shape of the dose curve; as a rule, active = well fitted curve in the direction sought with a large enough effect; inconclusive = small, poorly fitted or top-dose-only effect, or another doubt; inactive = no such curve, though single readings can be large; an effect the other way counts as inactive or inconclusive.

COc1cccc(-c2ccc(CN3CCCC(NC(=O)N(C)C)C3)cc2)c1 (centres undefined)	NIH3T3 tox inconclusive, HEK293 tox inconclusive (no result: Luciferase inh, NPR1 antag)
COc1ccc(C(=O)N2CCC3(CC2)OC(=O)N(Cc2ccccc2)C3(C)c2cccnc2)cc1 (centres undefined)	NIH3T3 tox inconclusive
CC(=O)NCC(=O)N1Cc2ccccc2CC2(CCCCN2CC2CCNC2)C1 (centres undefined)	none (no result: Luciferase inh, NPR1 antag)
O=C(NCCc1noc(-c2ccncc2)n1)C1CCCO1 (centres undefined)	none
COc1ccc(-c2cnc3[nH]cc(CC(=O)Nc4ccc(C(F)(F)F)cc4)c3c2)cc1	NIH3T3 tox 45µM, HEK293 tox inconclusive
Fc1ccc(-c2cnc([C@@H]3COCCN3Cc3cnc4ccccc4c3)[nH]2)cc1	NIH3T3 tox inconclusive, HEK293 tox 89.1µM
CCCn1ncnc1C(C)Nc1cc(C(C)C)nc2cc(C)nn12 (centres undefined)	NIH3T3 tox 35µM, HEK293 tox inconclusive
Cc1cccc(NC(=O)Nc2ccc(C)n(CC(=O)Nc3ccc(C)c(C)c3)c2=O)c1	NIH3T3 tox 32µM, HEK293 tox 28µM
COc1cccc(-c2ccc(C(=O)N3CCC(N[S+](=O)([O-])c4ccccc4)CC3)cc2)c1	NIH3T3 tox inconclusive, HEK293 tox 20µM (no result: Luciferase inh, NPR1 antag)
O=C(c1ccc(Cl)cc1)N1CCNc2cnc(Nc3cccc(C(F)(F)F)c3)nc2C1	NIH3T3 tox 22µM, HEK293 tox 32µM, NPR1 antag inconclusive
O=C(NC[C@H]1Cn2c(-c3cccc(Cl)c3)cnc2CO1)Nc1ccccc1	NIH3T3 tox inconclusive, HEK293 tox 100µM, NPR1 antag inconclusive
O=C(Nc1ccccc1Cl)N1CCC(n2cc(C3CCCC3)nn2)CC1	HEK293 tox inconclusive
CC(Cc1cccnc1)Nc1cc(-c2ccccc2F)nc2ccnn12 (centres undefined)	NIH3T3 tox inconclusive, HEK293 tox 79µM
Cc1ccc2nc(CO[C@H]3CN(C4CCC4)C[C@H]3F)[nH]c2c1	Luciferase inh inconclusive
COc1ccc(CNC(=O)C2CCCN2Cc2ccc(-c3cccc(OC)c3)cc2)cc1 (centres undefined)	NIH3T3 tox 40µM, HEK293 tox 32µM (no result: Luciferase inh, NPR1 antag)
O=C(CCc1ccccc1)N1C[C@@H](CO)[C@@H]2Oc3ccc(Cl)cc3[C@@H]21	NIH3T3 tox inconclusive, HEK293 tox 79µM (no result: GPT2 inhibitor, Luciferase inh, NPR1 antag)
COc1ccc(C(=O)N[C@@H]2CN(Cc3ccccc3)C[C@H]2CN(C)C)cc1	NIH3T3 tox inconclusive, HEK293 tox 5.6µM (no result: Luciferase inh, NPR1 antag)
COCCN1C(=O)c2cccn2CC1CNC(=O)CCc1nc2ccccc2s1 (centres undefined)	none
CCN1CCN(c2ncnc3c2CN(c2cccc(C)c2)C(=O)CN3C)CC1	none (no result: Luciferase inh, NPR1 antag)
O=C(Nc1ccc([C@@H](O)[C@H]2COCC(=O)N2Cc2ccccn2)cc1)C1CC1	none
COc1ccc(-c2noc([C@@H]3C[C@H](NS(=O)(=O)c4ccc(OC)cc4)CN3C)n2)cc1	NIH3T3 tox inconclusive, HEK293 tox 40µM, Luciferase inh 22µM, NPR1 antag inconclusive
COc1ccc(NC(=O)NC[C@H]2COCc3nc4ccccc4n32)cc1	NIH3T3 tox inconclusive, Luciferase inh 89.1µM
O=C(Cc1c[nH]c2ncc(-c3cccnc3)cc12)NC1CC1	NIH3T3 tox 70.8µM
COc1cccc(-c2cn3cc(C(=O)Nc4ccc(F)cc4)nc3s2)c1	NIH3T3 tox inconclusive, HEK293 tox inconclusive (no result: Luciferase inh, NPR1 antag)
COc1ncccc1CNC[C@H]1Cn2c(-c3ccc(F)cc3)cnc2CO1	none
O=C(CCc1ccccc1)N1CCCC(n2cc(-c3nc(-c4ccccc4)no3)nn2)C1 (centres undefined)	NIH3T3 tox inconclusive, HEK293 tox 45µM, Luciferase inh inconclusive, NPR1 antag inconclusive
Cc1nc2ccccc2n1Cc1cc(C(=O)N2CCCC2)no1	NIH3T3 tox inconclusive, HEK293 tox 40µM
CC(C)C(=O)N1CCN(c2nccc(Nc3ccccc3Cl)n2)CC1	NIH3T3 tox inconclusive, HEK293 tox 40µM (no result: Luciferase inh, NPR1 antag)
O=C(NCc1ccccc1)c1cc2c(s1)CCN(C(=O)c1ccccc1)C2	NIH3T3 tox inconclusive, HEK293 tox inconclusive
CC(=O)NCC(=O)N1CCCC(n2cc(-c3nc(-c4ccccc4)no3)nn2)C1 (centres undefined)	Luciferase inh 35µM
C[S+](=O)([O-])N1CCCN(c2ccc3nnc(-c4ccccc4)n3n2)CC1	NIH3T3 tox inconclusive (no result: GPT2 inhibitor, Luciferase inh, NPR1 antag)
COc1cccc(CCC(=O)N2CCC(N3C(=O)N(C)CC34CCOC4)CC2)c1 (centres undefined)	NIH3T3 tox inconclusive (no result: Luciferase inh, NPR1 antag)
CCC(C)C(=O)NC1CCN(c2cn[nH]c(=O)c2)CC1 (centres undefined)	none
C=CCNC(=O)CCc1c(C)nn(-c2ccc(F)cc2)c1Oc1ccc(F)cc1F	NIH3T3 tox inconclusive, HEK293 tox 35µM
Cc1nn(-c2ccccc2)c2c1C(C1CC1)N(C1CCN(Cc3ccccc3Cl)CC1)C2=O (centres undefined)	none (no result: GPT2 inhibitor, Luciferase inh, NPR1 antag)
COc1ccc(C(=O)NC2CCN(c3cc(-c4cccs4)[nH]n3)CC2)cc1OC	NIH3T3 tox inconclusive, HEK293 tox inconclusive
Cc1noc2c(NCCN(C)C)cc(-c3ccc(F)cc3)nc12	NIH3T3 tox 40µM, HEK293 tox inconclusive
CC(C)CN1C(=O)c2ccccc2C(C(=O)Nc2nncs2)C12CCCCC2 (centres undefined)	none
CC1=C(C(=O)Nc2ccccc2)C(c2cccc(C)c2)N2C(CC(=O)NC(C)C)=CSC2=N1 (centres undefined)	NIH3T3 tox inconclusive, HEK293 tox inconclusive, NPR1 antag inconclusive
CN1CCN(C(=O)C2CCc3nnc(C4CC4)n32)CC1 (centres undefined)	none (no result: Luciferase inh, NPR1 antag)
CC(C)N1CC[C@H](c2nc3ccc(C(F)(F)F)cc3[nH]2)C1	HEK293 tox inconclusive, Luciferase inh 22µM
O=C1c2c(nc(COc3ccc4c(c3)OCO4)n2Cc2ccccc2)NCCN1CCOc1ccccc1	NIH3T3 tox inconclusive, HEK293 tox 40µM
CCOc1ccc(-c2cc3c(=O)n(CC(O)c4ccc(C(C)C)cc4)ccn3n2)cc1 (centres undefined)	none
Cc1ccccc1CN1CCN2C(=O)N(C3CCCCC3)C[C@H]2C1	NIH3T3 tox inconclusive, HEK293 tox inconclusive
Cc1cc(CNC(=O)c2ccc(S(=O)(=O)NCC(F)F)cc2)on1	none
Cc1ccccc1OCc1nc(C2CN(C(=O)c3cc(F)ccc3F)C2)no1	HEK293 tox inconclusive
